Laboratory results taken from PubChem BioAssay AID1159580 (chemical genetic matrix, 2015).
Several values for one entry are separate records, joined by “and”; a condition that tells them apart may be missing. Equal values may be shown once. Among all 5,500 compounds or so, about 2,000 (36%) were called active. Not shown: some 18% with an inconclusive outcome. No stated cut-off is given here; in the data, active means normalized growth mostly below about 0.91 (no sharp cut-off); inconclusive means no clear call, values can overlap the other calls; inactive means mostly above about 0.92. This is one part of the list.

Test: chemical genetic growth profiling, strain panel (AID 1159580);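 further: tested at 20 µM; growth read once vehicle control cultures reached saturation at 30 °C; 1 = growth at the plate median or of vehicle wells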
Conditions: S. cerevisiae deletion strains, growth OD

Measured: normalized growth

c1ccc(CC2=NCCN2)cc1
inactive: locus YAL013W, strain DEP1, stronger effect = lower value 1.01 | locus YAL021C, strain ccr4, stronger effect = lower value 1.01 | locus YAL026C, strain drs2, stronger effect = lower value 1.03 | locus YAL030W, strain snc1, stronger effect = lower value 1.01 | locus YBL061C, strain skt5, stronger effect = lower value 1.01 | locus YBR009C, strain hhf1, stronger effect = lower value 0.998 | locus YBR021W, strain FUR4, stronger effect = lower value 0.861 | locus YBR023C, strain chs3, stronger effect = lower value 1.01 | locus YBR171W, strain sec66, stronger effect = lower value 1.03 | locus YBR229C, strain ROT2, stronger effect = lower value 0.983 | locus YBR231C, strain swc5, stronger effect = lower value 1.01 | locus YBR279W, strain paf1, stronger effect = lower value 1.01 | locus YCL011C, strain gbp2, stronger effect = lower value 1.02 | locus YCL016C, strain dcc1, stronger effect = lower value 1 | locus YCL061C, strain MRC1, stronger effect = lower value 1.02 | locus YCL069W, strain vba3, stronger effect = lower value 1.03 | locus YCR088W, strain abp1, stronger effect = lower value 1.01 | locus YDL005C, strain med2, stronger effect = lower value 1.02 | locus YDL035C, strain GPR1, stronger effect = lower value 0.963 | locus YDL040C, strain nat1, stronger effect = lower value 1 | locus YDL074C, strain BRE1, stronger effect = lower value 1 | locus YDL101C, strain DUN1, stronger effect = lower value 0.987 | locus YDL134C, strain PPH21, stronger effect = lower value 0.99 | locus YDL192W, strain arf1, stronger effect = lower value 0.952 | locus YDR001C, strain nth1, stronger effect = lower value 1.01 | locus YDR069C, strain doa4, stronger effect = lower value 1 | locus YDR137W, strain rgp1, stronger effect = lower value 1.03 | locus YDR150W, strain NUM1, stronger effect = lower value 0.983 | locus YDR159W, strain sac3, stronger effect = lower value 0.977 | locus YDR162C, strain NBP2, stronger effect = lower value 0.967 | locus YDR195W, strain ref2 1.02 | locus YDR297W, strain sur2, stronger effect = lower value 1.01 | locus YDR334W, strain swr1, stronger effect = lower value 1.02 | locus YDR335W, strain msn5, stronger effect = lower value 1 | locus YDR392W, strain spt3, stronger effect = lower value 0.933 | locus YEL003W, strain gim4, stronger effect = lower value 1.01 | locus YEL037C, strain rad23, stronger effect = lower value 1.02 | locus YEL061C, strain CIN8 (second series), stronger effect = lower value 1.01 | locus YEL061C, strain CIN8, stronger effect = lower value 0.987 | locus YER015W, strain faa2, stronger effect = lower value 1.01 | locus YER016W, strain bim1, stronger effect = lower value 1.04 | locus YER110C, stronger effect = lower value 0.929 | locus YER111C, strain swi4, stronger effect = lower value 1.02 | locus YER155C, strain BEM2 (second series), stronger effect = lower value 1.02 | locus YER167W, strain BCK2, stronger effect = lower value 0.939 | locus YFR010W, strain ubp6, stronger effect = lower value 1.01 | locus YGL086W, strain mad1, stronger effect = lower value 0.955 | locus YGL167C, strain pmr1, stronger effect = lower value 1.02 | locus YGL173C, strain kem1, stronger effect = lower value 0.998 | locus YGL227W, strain vid30, stronger effect = lower value 1.03 | locus YGL240W, strain doc1, stronger effect = lower value 0.97 | locus YGL248W, strain PDE1, stronger effect = lower value 0.996 | locus YGL253W, strain hxk2, stronger effect = lower value 1.01 | locus YGR078C, strain PAC10, stronger effect = lower value 0.988 | locus YGR135W, strain pre9, stronger effect = lower value 0.937 | locus YGR229C, strain SMI1, stronger effect = lower value 1.01 | locus YGR252W, strain gcn5, stronger effect = lower value 0.898 | locus YHR013C, strain ard1, stronger effect = lower value 1.02 | locus YHR027C, strain rpn1, stronger effect = lower value 1.02 | locus YHR030C, strain SLT2, stronger effect = lower value 0.976 and 0.967 | locus YHR079C, strain IRE1, stronger effect = lower value 0.961 | locus YHR129C, strain ARP1, stronger effect = lower value 0.958 | locus YHR142W, strain chs7, stronger effect = lower value 1.02 | locus YIL066C, strain RNR3, stronger effect = lower value 0.987 | locus YIL073C, strain SPO22, stronger effect = lower value 1.01 | locus YJL092W, strain hpr5, stronger effect = lower value 1.01 | locus YJL095W, strain BCK1 (second series), stronger effect = lower value 1.01 | locus YJL095W, strain BCK1, stronger effect = lower value 1.01 and 0.968 | locus YJL115W, strain asf1, stronger effect = lower value 1.02 | locus YJL129C, strain trk1, stronger effect = lower value 1.03 | locus YJL134W, strain LCB3, stronger effect = lower value 0.969 | locus YJL154C, strain vps35, stronger effect = lower value 1.01 | locus YJL164C, strain tpk1, stronger effect = lower value 1.02 | locus YJL166W, strain qcr8, stronger effect = lower value 1.03 | locus YJL187C, strain SWE1 (second series), stronger effect = lower value 0.988 | locus YJL187C, strain SWE1, stronger effect = lower value 1.02 | locus YJR043C, strain POL32, stronger effect = lower value 0.939 | locus YJR066W, strain TOR1, stronger effect = lower value 0.935
active: locus YCL029C, strain bik1, stronger effect = lower value 0.887 | locus YDL185W, strain tfp1, stronger effect = lower value 0.816 | locus YDR101C, strain arx1, stronger effect = lower value 0.903 | locus YDR318W, strain mcm21, stronger effect = lower value 0.893 | locus YDR388W, stronger effect = lower value 0.923 | locus YDR502C, strain sam2, stronger effect = lower value 0.91 | locus YER155C, strain BEM2, stronger effect = lower value 0.891 | locus YGL078C, strain dbp3, stronger effect = lower value 0.806 | locus YHR079C, strain IRE1 (second series), stronger effect = lower value 0.865 | locus YHR094C, strain hxt1, stronger effect = lower value 0.9 | locus YHR200W, strain rpn10, stronger effect = lower value 0.91 | locus YIL125W, strain kgd1, stronger effect = lower value 0.787 | locus YIR030C, strain dcg1, stronger effect = lower value 0.899 | locus YJL168C, strain set2, stronger effect = lower value 0.915
